Screening results from PubChem BioAssay.
Most compounds without a hit are left out; they make up all but 27% or so of the library.
CYP2C19 activ: activators of human cytochrome P450 2C19; P33261; recombinant CYP2C19, luciferin-H EGE luminescence; stronger effect = higher value; 0 = fully inhibited enzyme, 1 = untreated enzyme; 96,000 tested, under 10 active; activation factor at 5 µM; AID 1025;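 active = activation factor of at least 2 at 5 µM in the primary screen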;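 also: 0 = wells with 2.5 mM tranylcypromine and 1 = vehicle-only wells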
Target sequence (P33261 whole entry, looked up): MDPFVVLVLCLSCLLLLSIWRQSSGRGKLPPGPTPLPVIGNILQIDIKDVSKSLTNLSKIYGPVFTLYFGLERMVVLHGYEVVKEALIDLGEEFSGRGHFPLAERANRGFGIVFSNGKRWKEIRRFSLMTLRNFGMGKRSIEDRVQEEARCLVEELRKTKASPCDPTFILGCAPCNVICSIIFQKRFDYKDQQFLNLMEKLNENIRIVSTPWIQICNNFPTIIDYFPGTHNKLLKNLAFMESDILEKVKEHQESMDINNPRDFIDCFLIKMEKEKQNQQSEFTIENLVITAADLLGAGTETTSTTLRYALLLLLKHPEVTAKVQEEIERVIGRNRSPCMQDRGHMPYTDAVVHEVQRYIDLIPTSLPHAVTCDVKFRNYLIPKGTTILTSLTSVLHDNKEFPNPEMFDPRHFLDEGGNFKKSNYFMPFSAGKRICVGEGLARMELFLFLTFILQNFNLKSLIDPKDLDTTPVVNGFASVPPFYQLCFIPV
Pyk2 oligo antag: blocks oligomerization of human Pyk2 in cells | z-score (the deposit names both 25 µM and 10 µM) | Q293 cells, Pyk2 FERM NanoBiT luminescence; stronger effect = lower value | actives 0.83% (n = 99,000);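 active = Z-score of -3 or lower, scaled per plate to the spread of control and sample wells; inactive = z-score above -3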;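 also: negative z-score means lost luminescence so less FERM oligomerization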
CYP2C19 inh: human CYP2C19 inhibition; P33261; CYP2C19 Supersomes, luciferin-H EGE luminescence, 30 min; inhibition, % at 5 µM; actives 21% (n = 96,000);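 active = CYP2C19 inhibition above a set limit at 5 µM in the primary screen, cut at about 50% in these data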;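 also: plate controls were negative control wells for no effect and 2.5 mM tranylcypromine positive control for full effect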
CYP2C9 inhib: human CYP2C9 inhibition; P11712; CYP2C9 Supersomes, luciferin-H conversion, luminescence; inhibition, % at 5 µM; actives 20% (n = 96,000);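 active = blocking of liver enzyme CYP2C9 beyond about 50% at 5 µM, limit read from the data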
Cav32 inh: inhibitors of human Cav3.2 T-type calcium channel; actives 4% (n = 100,000); AID 449739; B-score at 10 µM; Cav3.2-expressing cells, Fluo-4 calcium fluorescence FDSS; stronger effect = lower value; O95180;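 active = single-dose well whose peak fluorescence ratio is a statistical outlier from its plate by either plate-standardised score or position-corrected B-score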
CYP2C9 act: activators of human CYP2C9. AID 1024. P11712. activation factor at 5 µM. actives 1.4% (n = 96,000). recombinant CYP2C9, luciferin-H conversion, luminescence; stronger effect = higher value; factor 1 = untreated enzyme, 0 = blocked;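 active = activation factor of 2 or more for CYP2C9 at a 5 µM dose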;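 also: 0 = sulfaphenazole-blocked wells and 1 = vehicle-only wells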
Starred values were filed as active, the others as inactive; / = not tested or not shown.

SMILES | CYP2C19 activ | Pyk2 oligo antag | CYP2C19 inh | CYP2C9 inhib | Cav32 inh | CYP2C9 act
O=C(Cn1[nH]c(=O)c2ccccc2c1=O)OCC(=O)N1CCCc2ccccc21 | 0.5 | -0.06 | 51* | 43 | 0.83 | 0.6
CCn1c(C(=O)NCCCN2CCc3ccccc3C2)cc2sccc21 | 0.4 | -0.18 | 64* | 7 | -2.8 | 0.9
O=C(NCc1ccc2c(c1)OCO2)c1ccc(Cl)c(S(=O)(=O)N2CCOCC2)c1 | 0.6 | -0.56 | 38 | 68* | -0.0059 | 0.3
O=c1c2ccccc2oc2ccc(-c3ccc4[nH]ccc4c3)cc12 | / | / | / | / | -0.016 | /
O=c1c2nnn(-c3ccccc3)c2ncn1C/C=C/c1ccccc1 | / | / | / | / | -0.31 | /
O=C(Nc1nc(=S)ss1)c1c(F)cccc1F | 1 | 0.27 | -2 | 80* | 0.35 | 0.2
Nc1nnc(SCc2cccnc2)s1 | 1.1 | 1 | -13 | -13 | 0.23 | 1.1
O=C(CCCc1c[nH]c2ccccc12)NCc1ccc2c(c1)OCO2 | 0.2 | 1.1 | 83* | 51* | -10* | 0.5
CN(C)S(=O)(=O)CC12CCC(CC1=O)C2(C)C (stereo unspecified) | 0.8 | 0.53 | 23 | -8 | 1 | 1.1
CCC(C(=O)N1CCN(S(C)(=O)=O)CC1)c1ccccc1 (stereo unspecified) | 0.2 | 0.41 | 83* | 33 | -0.13 | 0.7
O=C(c1ccc2c(c1)N(Cc1ccccc1)C(=O)CS2)N1CCOCC1 | 1 | -0.01 | -2 | -14 | 0.6 | 1.1
CCOc1ccccc1NC(=O)CN1CCC(NC(=O)c2ccccc2)CC1 | 0 | 0.45 | 95* | -91 | 0.36 | 1.9
CCOc1cccc2cc(-c3nnc(NCc4ccco4)s3)c(=O)oc12 | 0.9 | 0.19 | 10 | -190 | -0.99 | 2.9*
CCOc1c2ccc(C(=O)NCCc3cccs3)cc2nn1CC | 1 | / | -1 | -7 | 0.55 | 1.1
FC(F)(F)c1nc(N2CCCC2)ncc1-c1nnnn1-c1ccccc1 | 0.2 | -1.9 | 82* | 52* | -0.93 | 0.5
Cn1c(=O)c2c(nc(SCCCO)n2Cc2ccccc2Cl)n(C)c1=O | 0.7 | 1.3 | 34 | 54* | 2 | 0.5
O=C(C1CCN(S(=O)(=O)N2CCOCC2)CC1)N1CCOCC1 | 1.1 | 0.01 | -9 | -4 | 0.32 | 1
COc1ccc(OC)c(S(=O)(=O)n2ccnc2C)c1 | 0.1 | 0.71 | 93* | -50 | 0.53 | 1.5
COCCCNC(=O)C1CCN(C(=O)c2cc3sccc3n2Cc2ccc(F)cc2)CC1 | 0.7 | -0.11 | 35 | -15 | 0.56 | 1.1
Cc1noc(C)c1S(=O)(=O)N1CCC(C(=O)N2CCN(c3ccccc3Cl)CC2)CC1 | 1 | 1.1 | 0 | 16 | 1.6 | 0.8
CN(c1ccc(C(=O)O)cc1)S(=O)(=O)c1ccc(Cl)cc1 | 1.1 | 0.24 | -7 | -8 | 1.6 | 1.1
CCC(CC)NC(=O)COC(=O)c1ccc(OCC(=O)Nc2ccccc2OC)c(OC)c1 | 0.3 | 0.34 | 71* | 44 | / | 0.6
CCCOc1ccc(-c2nnn(CC(=O)c3c[nH]c4ccccc34)n2)cc1 | 1.1 | -0.26 | -9 | 27 | -0.059 | 0.7
CC(=O)N1CCCc2cc(S(=O)(=O)NCc3ccc(C)cc3)ccc21 | 0.2 | 0.67 | 82* | 0 | 0.45 | 1
O=C(Cn1cc2c(n1)CCCC2)Nc1ccccc1Br | 0.1 | / | 90* | 67* | -0.44 | 0.3
SMILES | CYP2C19 activ | Pyk2 oligo antag | CYP2C19 inh | CYP2C9 inhib | Cav32 inh | CYP2C9 act
Cc1cc(C)c(C)c(OCC(=O)NCCN(C)C)c1 | 1 | -0.46 | 0 | -5 | -0.04 | 1
Cc1ccc(C(=O)O/N=C/c2c(C(F)(F)F)nn(C)c2Sc2ccc(Cl)cc2)cc1 | 0.8 | -0.69 | 23 | 80* | -2.6 | 0.2
CCN(CC)C(=O)CSc1nc2ccc(NC(=O)CSc3nccn3C)cc2s1 | / | -0.84 | / | / | 0.4 | /
O=C(CSc1n[nH]c(-c2cccs2)n1)NCc1ccc2c(c1)OCO2 | 0.1 | 1.9 | 85* | 97* | 1.6 | 0
CCOC(=O)COc1c(Br)cc(C2NC(=O)NC(C)=C2C(C)=O)cc1OC (stereo unspecified) | / | 0.21 | / | / | 0.8 | /
O=C(CSc1nc(-c2ccco2)cc(C(F)(F)F)n1)Nc1ccc2c(c1)OCO2 | / | -0.65 | / | / | -2.2 | /
CC1=C(C(=O)OC(C)C)C(c2ccc(Br)s2)NC(=O)N1C (stereo unspecified) | 0 | -0.08 | 99* | 88* | -4.4* | 0.1
Cc1ccc(S(=O)(=O)Cn2nnnc2C(c2ccc(F)cc2)N2CCC(C(N)=O)CC2)cc1 (stereo unspecified) | 1 | -0.58 | -2 | 8 | -0.28 | 0.9
Cc1nc2ccccn2c1C(=O)NCc1cccnc1 | 0.5 | -0.39 | 49 | 9 | 0.042 | 0.9
COc1cccc(C(=O)Nc2ccc(N3CCN(S(C)(=O)=O)CC3)cc2)c1 | 1.1 | 0.08 | -10 | -9 | 0.46 | 1.1
O=C1CC(=O)CC(c2ccco2)C1 | 0.5 | -0.14 | 47 | 44 | / | 0.6
COc1cccc(-c2cc(C(F)(F)F)c3c(N)c(C#N)sc3n2)c1 | 1.1 | / | -9 | -24 | / | 1.2
COCCn1c(SCC#N)nnc1-c1ccc2c(c1)OCO2 | 0.8 | -0.39 | 16 | 11 | -0.015 | 0.9
Cc1nccn1S(=O)(=O)c1ccc(Br)cc1Br | 0.3 | 1 | 66* | 10 | 0.39 | 0.9
CCCCCOc1ccc(C(=O)NCC(=O)NCC(=O)OCC)cc1 | 1.2 | -0.77 | -20 | -26 | 0.00057 | 1.3
CSc1ccccc1NC(=O)CN(c1ccccc1)S(=O)(=O)N(C)C | 0.7 | -1.1 | 27 | 40 | -1.5 | 0.6
Cc1ccc(Cn2nnc3c(=O)n(CC(=O)c4ccccc4)cnc32)cc1 | 1 | / | 1 | 60* | -0.11 | 0.4
COc1ccc(OC)c(C(c2nnnn2C2CCCC2)N2CCN(c3ccccc3F)CC2)c1 (stereo unspecified) | 0.1 | -3.8* | 95* | 94* | -6.1* | 0.1
COc1ccccc1/C=C/C(=O)NC(=S)N(C)C1CCCCC1 | 0.9 | -0.63 | 14 | -164 | / | 2.6*
C=CCn1c(CCNC(=O)c2cccs2)nnc1SCC(=O)c1cccc([N+](=O)[O-])c1 | 1 | 0.54 | 4 | -5 | -3.5 | 1
S=c1[nH]ncn1/N=C/c1cccc(Oc2ccccc2)c1 | 0.4 | 1.8 | 61* | 50 | -0.18 | 0.5
Cc1c(CN(C)C(=O)c2ccc(Br)o2)cnn1C | / | 0.19 | / | / | 0.13 | /
CCOc1ccc(N(CC(=O)N2CC=C(c3ccccc3)CC2)S(=O)(=O)c2c(C)noc2C)cc1 | 0.4 | / | 64* | 31 | -4.8* | 0.7
CCOC(=O)N1CCN(C(=O)C2CCN(S(=O)(=O)c3c(C)cc(C)cc3C)CC2)CC1 | 0.8 | -0.74 | 22 | -241 | 0.67 | 3.4*
